Assay [1] deals with DLD1. Nature of the assay: cell viability (CellTiter-Glo) relative to plate median (fraction of plate median); higher = more viable cells. The settings on record: 5 µM; treatment time 24 h; reporter: 7TFP. The method, boiled down:
(§1)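 Library compounds were added at a final concentration of 5 µM for 24 h to colorectal cancer cells stably transduced with a lentiviral TCF/Wnt firefly luciferase reporter. Reported values are firefly luciferase or CellTiterGlo luminescence, normalised per well to the plate median. Each value averages two independent replicates.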
(ATP-based viability assays read luminescence as a measure of living cells.)

For assay [2], the system named is HCT116. The assay is described as above. To be noted: 5 µM; treatment time 24 h; reporter: TCF4/Wnt. The method, boiled down:
as §1

The subject of assay [3] is SW480. The assay is described as above. The settings on record: 5 µM; treatment time 24 h; reporter: 7TFP. The method, boiled down: as §1
Assay [4] concerns DLD1. In words: TCF/Wnt firefly luciferase reporter signal relative to plate median (fraction of plate median); higher = higher Wnt reporter signal. The settings on record: 5 µM; treatment time 24 h; reporter: 7TFP. The method, boiled down: as §1
Assay [5] concerns SW480. Described as above. The settings on record: 5 µM; treatment time 24 h; reporter: 7TFP. The method, boiled down: as §1

± gives the standard deviation of the averaged measurements.

As to `C[C@H]1C(=O)CC[C@@H]2[C@]1(C)CC[C@H]1[C@@]2(C)CC[C@@]2(C)[C@@H]3CC(C)(C)CC[C@]3(C)CC[C@]12C`, the cell viability came to 1.04 ± 0.014 in assay [1], 0.983 ± 0.052 in assay [2] and 0.9995 ± 0.00071 in assay [3]. Further, the results for the “TCF/Wnt firefly luciferase reporter signal” value in assay [4] and in assay [5] were 0.95 ± 0.042 and 0.88 ± 0.09, respectively.

For the compound `C[C@]12CC[C@@H](O)C[C@H]1CCc1ccccc12` [3alpha-HYDROXY-4,4-BISNOR-8,11,13-PODOCARPATRIENE], the cell viability amounted to 1.03 ± 0.08 in assay [1], 1.01 ± 0.27 in assay [2] and 1.03 ± 0.014 in assay [3]. Moreover, the “TCF/Wnt firefly luciferase reporter signal” value in assay [4] worked out at 0.971 ± 0.022; in assay [5], 1.15 ± 0.064.

Turning to `CN(C)CCCN1c2ccccc2Sc2ccccc21`, the cell viability in assay [1] is 0.908 ± 0.056; in assay [2], 0.908 ± 0.032; in assay [3], 0.96 ± 0.071. The figures for the “TCF/Wnt firefly luciferase reporter signal” value in assay [4] and in assay [5] were 0.92 ± 0.021 and 0.895 ± 0.069, respectively.

As for `O=C(O)CCCCCCCC(=O)O`, the cell viability in assay [1] stood at 1.01 ± 0.014; in assay [2] it was 1.11 ± 0.11; in assay [3], 1.09 ± 0.021. Also, the “TCF/Wnt firefly luciferase reporter signal” value in assay [4] amounted to 1.16 ± 0.13; in assay [5] it was 1.01 ± 0.084.

Consider `CCCCCCCCCCCC[C@@H](C(=O)O)[C@H](C)C(=O)O`, for which the cell viability stood at 1.005 ± 0.0071 in assay [1], 1.08 ± 0.25 in assay [2] and 1 ± 0.028 in assay [3]. For the same compound, the “TCF/Wnt firefly luciferase reporter signal” value is 0.944 ± 0.11 in assay [4] and 1.03 in assay [5].

With `CC(=O)O[C@]1(C(C)=O)CC[C@H]2[C@@H]3C=C(Cl)C4=CC(=O)CC[C@]4(C)[C@H]3CC[C@@]21C`, the cell viability in assay [1] was determined as 0.905 ± 0.016; in assay [2] it was 0.972 ± 0.082; in assay [3], 1.04 ± 0.042. Also, the “TCF/Wnt firefly luciferase reporter signal” value in assay [4] amounted to 0.9805 ± 0.0064; in assay [5], 1.06 ± 0.088.

In the case of `NCCOB(c1ccccc1)c1ccccc1`, the cell viability in assay [1] amounted to 0.968 ± 0.037; in assay [2] it was 0.933 ± 0.042; in assay [3], 0.96 ± 0.0071. In addition, the “TCF/Wnt firefly luciferase reporter signal” value in assay [4] worked out at 1.135 ± 0.0071; in assay [5], 1.04.

For `CC(=O)Oc1ccc(C(c2ccc(OC(C)=O)cc2)c2ccccn2)cc1`, the values for the cell viability in assay [1], in assay [2] and in assay [3] were 0.806 ± 0.057, 0.931 ± 0.15 and 1.1 ± 0.092, respectively. Besides, the “TCF/Wnt firefly luciferase reporter signal” value in assay [4] came to 0.65 ± 0.098; in assay [5], 1.03 ± 0.085.

`CC1/C(=N/O)C[C@@H]2C[C@H]1C2(C)C` (stereo not given in full): the cell viability came to 1.07 ± 0.014 in assay [1], 1.09 ± 0.014 in assay [2] and 1.02 ± 0.037 in assay [3]. In addition, the “TCF/Wnt firefly luciferase reporter signal” value in assay [4] was found to be 1.08 ± 0.042; in assay [5], 0.919 ± 0.17.

For `C[C@@H]1C/C=C/C=C/C=C/C=C/[C@H](O[C@@H]2O[C@H](C)[C@@H](O)[C@H](N)[C@@H]2O)C[C@@H]2O[C@](O)(C[C@@H](O)C[C@H]3O[C@@H]3/C=C/C(=O)O1)C[C@H](O)[C@H]2C(=O)O`, the values for the cell viability in assay [1], in assay [2] and in assay [3] were 1.03 ± 0.08, 0.915 ± 0.13 and 0.987 ± 0.019, respectively. The “TCF/Wnt firefly luciferase reporter signal” value turned out to be 0.921 ± 0.033 in assay [4] and 0.962 ± 0.028 in assay [5].

Regarding `Nc1ccc(S(=O)(=O)c2ccc(N)cc2)cc1`, the cell viability is 1.08 ± 0.057 in assay [1], 0.956 ± 0.063 in assay [2] and 1.02 in assay [3]. In addition, the entries for the “TCF/Wnt firefly luciferase reporter signal” value in assay [4] and in assay [5] were 0.94 ± 0.054 and 0.922 ± 0.059, respectively.

Consider `O=C(Oc1cc(OC(=O)c2ccccc2)c2c(c1)O[C@H](c1ccc(OC(=O)c3ccccc3)c(OC(=O)c3ccccc3)c1)[C@@H](OC(=O)c1ccccc1)C2)c1ccccc1`, for which the cell viability in assay [1] is 1.04 ± 0.059; in assay [2], 1.065 ± 0.0071; in assay [3], 1.06 ± 0.071. Besides, the “TCF/Wnt firefly luciferase reporter signal” value in assay [4] was found to be 0.978 ± 0.046; in assay [5] it was 0.972 ± 0.016.

`Cn1c(=O)c2nc[nH]c2n(C)c1=O`: the cell viability in assay [1] was 0.996 ± 0.13; in assay [2], 1.04 ± 0.021; in assay [3] it was 1.07 ± 0.035. In addition, the “TCF/Wnt firefly luciferase reporter signal” value in assay [4] turned out to be 1.19 ± 0.014; in assay [5], 0.986 ± 0.077.

As for `CCC(=O)OCC(=O)[C@@]1(OC(=O)CC)[C@@H](C)C[C@H]2[C@@H]3CCC4=CC(=O)C=C[C@]4(C)[C@@]3(F)[C@@H](O)C[C@@]21C`, the cell viability in assay [1] worked out at 1.015 ± 0.0071; in assay [2], 1.03 ± 0.073; in assay [3], 0.963 ± 0.018. In addition, the “TCF/Wnt firefly luciferase reporter signal” value amounted to 0.876 ± 0.12 in assay [4] and 0.941 ± 0.014 in assay [5].

As to `CC(=O)O[C@H]1CC[C@@]2(C)[C@@H](CC[C@@H]3[C@@H]2CC(=O)[C@]2(C)[C@@H]4[C@H](C[C@@H]32)O[C@]2(CC[C@@H](C)CO2)[C@H]4C)C1`, the cell viability in assay [1] worked out at 0.907 ± 0.018; in assay [2] it was 0.934 ± 0.047; in assay [3], 0.9615 ± 0.0035. For the same compound, the “TCF/Wnt firefly luciferase reporter signal” value in assay [4] came to 0.858 ± 0.038; in assay [5], 0.995 ± 0.16.

Regarding `O=C(OOC(=O)c1ccccc1)c1ccccc1`, the cell viability in assay [1] is 1.015 ± 0.0071; in assay [2] it was 1.12 ± 0.16; in assay [3], 0.998 ± 0.031. Further, the “TCF/Wnt firefly luciferase reporter signal” value was 0.96 ± 0.071 in assay [4] and 1.03 ± 0.053 in assay [5].

The record behind these values is the supplement of paper PMC6522484.
